Assay results published in ChEMBL document CHEMBL2218924, “A broad activity screen in support of a chemogenomic map for kinase signalling research and drug discovery” (Biochem J, 2013).

These compounds were tested against T1, Serine/threonine-protein kinase Sgk1 (Homo sapiens) (UniProt O00141). Conditions: at 1 µM.
T1 sequence (whole entry): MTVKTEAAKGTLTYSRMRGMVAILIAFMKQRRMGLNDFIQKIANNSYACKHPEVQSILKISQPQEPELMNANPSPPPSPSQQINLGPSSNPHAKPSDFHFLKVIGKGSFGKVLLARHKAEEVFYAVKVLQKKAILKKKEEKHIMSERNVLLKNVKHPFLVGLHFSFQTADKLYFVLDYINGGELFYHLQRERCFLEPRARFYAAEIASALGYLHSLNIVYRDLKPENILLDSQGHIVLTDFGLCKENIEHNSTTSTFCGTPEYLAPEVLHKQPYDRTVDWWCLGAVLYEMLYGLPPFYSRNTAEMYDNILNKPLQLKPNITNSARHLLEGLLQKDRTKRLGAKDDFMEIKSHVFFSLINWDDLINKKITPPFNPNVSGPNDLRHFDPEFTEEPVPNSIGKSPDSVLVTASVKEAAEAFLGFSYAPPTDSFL
Work on `Nc1cccc(-c2cc3c(Oc4cccc(O)c4)ncnc3[nH]2)c1` yielded a residual activity of 96%. In the case of `COc1cc2ncnc(Nc3ccc(NC(=O)c4ccccc4)cc3)c2cc1OC`, the residual activity is reported as 141%. For `Cn1nc2c3c(cccc31)C(=O)c1ccccc1-2`, the residual activity was 77%. With `c1ccc2c(-c3ccncc3)c[nH]c2c1` the residual activity was 102%. In the case of `O=C(Nc1cccc(Nc2nccc(Nc3cccc(C(F)(F)F)c3)n2)c1)C1CC1`, the residual activity is reported as 84%. `CC(C)n1cnc2c(NCc3ccccc3)nc(NCCCO)nc21` was tested, and the residual activity was 97%. Compound `O=C(O)c1ccc2c3c1cccc3c(=O)n1c3ccccc3nc21` has a residual activity of 91%. `Cn1cnc2cc3c(Nc4cccc(Br)c4)ncnc3cc21` showed a residual activity of 102%. Compound `O=C1Nc2ccc(Br)cc2/C1=C\c1cc2c([nH]1)CCCC2` has a residual activity of 104%. In the case of `c1ccc(-c2n[nH]cc2-c2ccnc3ccccc23)nc1`, the residual activity is reported as 97%. `CC(=O)c1ccc(N2CCOCC2)cc1O` showed a residual activity of 109%. With `Cc1cncc2cccc(S(=O)(=O)N3CCCN(C(=O)CN)C[C@H]3C)c12` the residual activity was 88%. `Cc1ccc(S(=O)(=O)/C=C/C#N)cc1` gave a residual activity of 76%. `O=C1NC(=O)c2cc(Nc3ccc(F)cc3)c(Nc3ccc(F)cc3)cc21` showed a residual activity of 108%. `C[C@@H](N)[C@H]1CC[C@H](C(=O)Nc2ccncc2)CC1` gave a residual activity of 100%. `CCN(CC)C(=O)c1ccc(Nc2nc(OCC3CCCCC3)c3nc[nH]c3n2)cc1` was tested, and the residual activity was 77%. `Cn1cc(/C=C2\C(=O)Nc3ccc(S(N)(=O)=O)cc32)c2ccccc21` showed a residual activity of 85%. Compound `O=C1Nc2ccccc2/C1=C1/Nc2ccccc2/C1=N\OCCC(O)CO` (stereo not drawn) has a residual activity of 67%. `c1ccc(-c2n[nH]c3c2oc2ccccc23)cc1` gave a residual activity of 99%. In the case of `NC(=O)c1ccc2[nH]c(-c3ccc(Oc4ccc(Cl)cc4)cc3)nc2c1`, the residual activity is reported as 90%. `N#CC(C#N)=C(N)/C(C#N)=C/c1ccc(O)cc1` was tested, and the residual activity was 95%. In the case of `Cc1cc2ncc(-c3ccccc3)nc2cc1C`, the residual activity is reported as 102%. `Cc1nc2cc3nc(-c4cccs4)cnc3cc2n1C` showed a residual activity of 113%. In the case of `CO[C@H]1[C@@H](OC)C[C@H](C)[C@@H](OC)C2=CC(=O)C=C(NC(=O)/C(C)=C/C=C/[C@H](OC)[C@@H](OC(N)=O)/C(C)=C/[C@@H]1C)C2=O`, the residual activity is reported as 98%. With `CN(C)CCCn1cc(C2=C(c3c[nH]c4ccccc34)C(=O)NC2=O)c2ccccc21` the residual activity was 60%. Compound `Oc1ccc(-c2nc(-c3ccc(F)cc3)c(-c3ccncc3)[nH]2)cc1` has a residual activity of 99%. In the case of `COc1cc2ncc(-c3ccccc3)nc2cc1OC`, the residual activity is reported as 98%. With `O=C1NC(=O)/C(=C\c2ccc3nccnc3c2)S1` the residual activity was 118%. `Oc1ccc(Nc2nc(-c3ccc(Cl)cc3)cs2)cc1` was tested, and the residual activity was 123%.

Each compound was assayed against T1, Serine/threonine-protein kinase Sgk1 (Homo sapiens). Conditions: at 10 µM.
`Nc1cccc(-c2cc3c(Oc4cccc(O)c4)ncnc3[nH]2)c1` gave a residual activity of 96%. `Cc1cccc(-c2[nH]c(C(C)(C)C)nc2-c2ccc3c(c2)OCO3)n1` gave a residual activity of 89%. `COc1cc2ncnc(Nc3ccc(NC(=O)c4ccccc4)cc3)c2cc1OC` gave a residual activity of 79%. In the case of `Cn1nc2c3c(cccc31)C(=O)c1ccccc1-2`, the residual activity is reported as 72%. In the case of `c1ccc2c(-c3ccncc3)c[nH]c2c1`, the residual activity is reported as 45%. With `O=C(Nc1cccc(Nc2nccc(Nc3cccc(C(F)(F)F)c3)n2)c1)C1CC1` the residual activity was 66%. For `CC(C)n1cnc2c(NCc3ccccc3)nc(NCCCO)nc21`, the residual activity was 105%. With `O=C(O)c1ccc2c3c1cccc3c(=O)n1c3ccccc3nc21` the residual activity was 103%. In the case of `Cn1cnc2cc3c(Nc4cccc(Br)c4)ncnc3cc21`, the residual activity is reported as 91%. For `O=C1Nc2ccc(Br)cc2/C1=C\c1cc2c([nH]1)CCCC2`, the residual activity was 84%. Compound `c1ccc(-c2n[nH]cc2-c2ccnc3ccccc23)nc1` has a residual activity of 95%. Work on `CC(=O)c1ccc(N2CCOCC2)cc1O` yielded a residual activity of 62%. For `N#CCCc1ccc2c(c1)-c1[nH]c3ccc([N+](=O)[O-])cc3c1CC(=O)N2`, the residual activity was 79%. `Cc1ccc(S(=O)(=O)/C=C/C#N)cc1` gave a residual activity of 104%. Compound `O=C1NC(=O)c2cc(Nc3ccc(F)cc3)c(Nc3ccc(F)cc3)cc21` has a residual activity of 76%. `C[C@@H](N)[C@H]1CC[C@H](C(=O)Nc2ccncc2)CC1` was tested, and the residual activity was 94%. Compound `CCN(CC)C(=O)c1ccc(Nc2nc(OCC3CCCCC3)c3nc[nH]c3n2)cc1` has a residual activity of 61%. Work on `Cn1cc(/C=C2\C(=O)Nc3ccc(S(N)(=O)=O)cc32)c2ccccc21` yielded a residual activity of 58%. Compound `O=C1Nc2ccccc2/C1=C1/Nc2ccccc2/C1=N\OCCC(O)CO` (stereo not drawn) has a residual activity of 29%. `c1ccc(-c2n[nH]c3c2oc2ccccc23)cc1` was tested, and the residual activity was 114%. `NC(=O)c1ccc2[nH]c(-c3ccc(Oc4ccc(Cl)cc4)cc3)nc2c1` showed a residual activity of 174%. `N#CC(C#N)=C(N)/C(C#N)=C/c1ccc(O)cc1` showed a residual activity of 86%. `Cc1cc2ncc(-c3ccccc3)nc2cc1C` showed a residual activity of 102%. Work on `CO[C@H]1[C@@H](OC)C[C@H](C)[C@@H](OC)C2=CC(=O)C=C(NC(=O)/C(C)=C/C=C/[C@H](OC)[C@@H](OC(N)=O)/C(C)=C/[C@@H]1C)C2=O` yielded a residual activity of 78%. Work on `CN(C)CCCn1cc(C2=C(c3c[nH]c4ccccc34)C(=O)NC2=O)c2ccccc21` yielded a residual activity of 13%. In the case of `Oc1ccc(-c2nc(-c3ccc(F)cc3)c(-c3ccncc3)[nH]2)cc1`, the residual activity is reported as 103%. Compound `COc1cc2ncc(-c3ccccc3)nc2cc1OC` has a residual activity of 95%. For `O=C1NC(=O)/C(=C\c2ccc3nccnc3c2)S1`, the residual activity was 73%. `Oc1ccc(Nc2nc(-c3ccc(Cl)cc3)cs2)cc1` showed a residual activity of 203%.
